Among the data in PubChem BioAssay (NCI) are growth values, retold here.

The panel holds about 83,000 compounds, 20% with a hit somewhere; the sample as a whole holds those more often.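 How to read the values: 0–100, growth inhibition (40 = 60% inhibited); 0, no net growth; -100 to 0, cell death (-40 = 40% of starting cells died; -100 = all dead).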 Unmarked numbers belong to inactive results. Calls of active or inactive are those of the source. Rule for the calls: active = growth percent below 10; inactive = the rest.

What all share (assay): NCI-60 one-dose screen, 48 h (100 = growth as untreated, 0 = no growth, -100 = all killed)
The subject of one assay is SK-MEL-2 melanoma. Particulars: 10 µM unless noted.
The subject of another assay is SN12C renal. Particulars: 10 µM unless noted.
Another assay deals with UO-31 renal. Particulars: 10 µM unless noted.
A further assay has as its system TK-10 renal. The following applies: 10 µM unless noted.
The subject of another assay is ACHN renal. The following applies: 10 µM unless noted.
The test system of a further assay is CAKI-1 renal. The following applies: 10 µM unless noted.
In another assay the test system is A498 renal. Particulars: 10 µM unless noted.
In a further assay the test system is MOLT-4 leukemia. The following applies: 10 µM unless noted.
The test system of the next assay is SR leukemia. Particulars: 10 µM unless noted.
The next assay deals with RPMI-8226 leukemia. Particulars: 10 µM.
The next assay deals with OVCAR-8 ovarian. Particulars: 10 µM unless noted.
For the next assay, the system named is OVCAR-5 ovarian. Particulars: 10 µM unless noted.
The test system of the next assay is SK-OV-3 ovarian. The following applies: 10 µM.
Another assay deals with IGROV1 ovarian. The following applies: 10 µM unless noted.
A further assay deals with OVCAR-3 ovarian. Particulars: 10 µM unless noted.
For a further assay, the system named is HS 578T breast. The following applies: 10 µM unless noted.
In another assay the test system is NCI/ADR-RES ovarian. The following applies: 10 µM unless noted.
In a further assay the test system is OVCAR-4 ovarian. The following applies: 10 µM unless noted.
In another assay the test system is CCRF-CEM leukemia. The following applies: 10 µM unless noted.

Turning to `CCOC(=O)c1c(Cl)c2c(n1Cc1ccc(OC)cc1)-c1oncc1CCC2`, the growth with SK-MEL-2 melanoma was 103%; in the assay on SN12C renal, 57.6%; in the assay on UO-31 renal, 66.2%; with TK-10 renal, 84.8%; in the assay with ACHN renal, 73.9%; with CAKI-1 renal, 56.1%. In addition, the growth in the assay on A498 renal is 65.5%; in the assay on MOLT-4 leukemia, 72.1%; in the assay on SR leukemia, 23.7%; with RPMI-8226 leukemia it was 52.4%; in the assay with OVCAR-8 ovarian, 81.5%; with OVCAR-5 ovarian it was 90.1%. Further, the growth was 105% in the assay with SK-OV-3 ovarian; 84.4% with IGROV1 ovarian; 102% in the assay with OVCAR-3 ovarian; 67.4% with HS 578T breast; 80.6% with NCI/ADR-RES ovarian.

As to `O=C(Nc1ccc(Cl)c(Cl)c1)OCn1ncc2ccc([N+](=O)[O-])cc21`, the growth was 85% in the assay with SK-MEL-2 melanoma; 95.1% in the assay on SN12C renal; 45.9% in the assay on UO-31 renal; 92.9% in the assay on TK-10 renal; 83.5% in the assay with ACHN renal; 73% in the assay with CAKI-1 renal. Also, the growth in the assay with A498 renal is 60.1%; with MOLT-4 leukemia, 70.6%; in the assay on SR leukemia, 76.7%; with RPMI-8226 leukemia, 83.4%; in the assay on OVCAR-8 ovarian it was 89%; in the assay with OVCAR-5 ovarian, 77.5%. In addition, the growth with OVCAR-4 ovarian was 93.6%; in the assay with SK-OV-3 ovarian, 86.2%; with IGROV1 ovarian, 75.5%; in the assay on OVCAR-3 ovarian it was 85.1%; in the assay on HS 578T breast, 75.4%; in the assay on NCI/ADR-RES ovarian, 84.1%.

`O=C(Nc1ccc(F)cc1)c1ccc(C(=O)Nc2ccc(F)cc2)cc1`: the growth in the assay on SK-MEL-2 melanoma is 105%; with SN12C renal it was 102%; with UO-31 renal, 87.8%; in the assay on TK-10 renal, 108%; in the assay with ACHN renal, 99.8%; in the assay with CAKI-1 renal it was 94.2%. For the same compound, the growth in the assay on A498 renal is 90.4%; with SR leukemia, 94.5%; with RPMI-8226 leukemia, 113%; with OVCAR-8 ovarian it was 99.6%; with OVCAR-5 ovarian it was 101%; in the assay on OVCAR-4 ovarian it was 93.4%. In addition, the growth in the assay on SK-OV-3 ovarian is 103%; in the assay on IGROV1 ovarian, 109%; in the assay on OVCAR-3 ovarian it was 109%; in the assay with HS 578T breast, 106%; in the assay on NCI/ADR-RES ovarian it was 116%.

`Oc1ccc(Cl)cc1CNc1nc2ccccc2[nH]1`: the growth with SK-MEL-2 melanoma was 87.1%; in the assay with SN12C renal it was 61.1%; in the assay with UO-31 renal, 56%; in the assay with TK-10 renal it was 88.2%; with ACHN renal it was 57%; with CAKI-1 renal it was 64%. For the same compound, the growth was -21.4% (active) in the assay with CCRF-CEM leukemia; -25.1% (active) with MOLT-4 leukemia; -31.7% (active) with SR leukemia; -21.2% (active) in the assay on RPMI-8226 leukemia; 42.8% in the assay with OVCAR-8 ovarian; 98.9% with OVCAR-5 ovarian. The growth in the assay with SK-OV-3 ovarian is 87.1%; in the assay on OVCAR-3 ovarian it was -73.8% (active); in the assay on HS 578T breast it was 89%; in the assay with NCI/ADR-RES ovarian, 38.6%.

Turning to `CC1(C)N=C(N)N=C(N)N1c1cccc(OCCOc2cccc([N+](=O)[O-])c2)c1`, the growth in the assay on SK-MEL-2 melanoma was 39.4%; with SN12C renal, 28.8%; in the assay on UO-31 renal, 78.4%; with TK-10 renal, 71.8%; in the assay with ACHN renal it was 89.9%; in the assay on CAKI-1 renal, 90.1%. In addition, the growth was 29.7% in the assay with CCRF-CEM leukemia; 26% in the assay with MOLT-4 leukemia; 15.9% in the assay with SR leukemia; 52.4% with RPMI-8226 leukemia; 105% in the assay with OVCAR-8 ovarian; 32% in the assay on OVCAR-5 ovarian. Besides, the growth was 81.3% with OVCAR-4 ovarian; 70% in the assay on SK-OV-3 ovarian; 29.7% in the assay on IGROV1 ovarian; 45.3% with OVCAR-3 ovarian; 82% with HS 578T breast; 107% in the assay with NCI/ADR-RES ovarian.

With `CCCCOC(=O)C1OC(Oc2ccc3c(C)cc(=O)oc3c2)[C@@H](OC(C)=O)C(OC(C)=O)C1OC(C)=O` (stereo partly drawn), the growth was 103% with SK-MEL-2 melanoma; 99.6% in the assay on SN12C renal; 87.1% with UO-31 renal; 99.2% with TK-10 renal; 101% in the assay on ACHN renal; 94.1% with CAKI-1 renal. For the same compound, the growth in the assay on CCRF-CEM leukemia is 94.1%; with MOLT-4 leukemia, 107%; in the assay with SR leukemia, 88.1%; in the assay with RPMI-8226 leukemia it was 97.9%; with OVCAR-8 ovarian it was 104%; with OVCAR-5 ovarian it was 97.8%. For the same compound, the growth in the assay on OVCAR-4 ovarian was 101%; in the assay on IGROV1 ovarian, 101%; with OVCAR-3 ovarian, 108%; with HS 578T breast, 101%; in the assay on NCI/ADR-RES ovarian, 99.9%.

Take `Nc1nc(N)c(N=Nc2c(Br)cc(S(N)(=O)=O)cc2Br)c(N)n1`: the growth in the assay with SK-MEL-2 melanoma was 94.9%; with SN12C renal it was 103%; in the assay with UO-31 renal it was 98%; with TK-10 renal, 122%; with ACHN renal, 114%; with CAKI-1 renal it was 99%. The growth in the assay with A498 renal is 96.4%; with MOLT-4 leukemia, 95.2%; with SR leukemia it was 34.5%; with RPMI-8226 leukemia, 106%; in the assay with OVCAR-8 ovarian, 98.4%; with OVCAR-5 ovarian, 109%. In addition, the growth in the assay with OVCAR-4 ovarian was 124%; with SK-OV-3 ovarian, 108%; in the assay on IGROV1 ovarian it was 105%; with OVCAR-3 ovarian it was 73.1%; in the assay on HS 578T breast, 95.1%; in the assay on NCI/ADR-RES ovarian, 107%.

Regarding `Cc1nc2ccc(Cl)cc2n1C`, the growth in the assay with SK-MEL-2 melanoma was 101%; in the assay on SN12C renal, 101%; in the assay with UO-31 renal, 102%; with TK-10 renal, 97.2%; in the assay on ACHN renal, 102%; in the assay on CAKI-1 renal it was 101%. Also, the growth in the assay on CCRF-CEM leukemia is 94.6%; in the assay with MOLT-4 leukemia it was 97.7%; in the assay with SR leukemia, 96.7%; in the assay on RPMI-8226 leukemia it was 97.4%; in the assay with OVCAR-8 ovarian it was 101%; in the assay with OVCAR-5 ovarian it was 103%. Further, the growth in the assay on OVCAR-4 ovarian was 114%; in the assay with IGROV1 ovarian, 106%; in the assay on OVCAR-3 ovarian it was 109%; in the assay on HS 578T breast it was 99.6%.

Regarding `COC(=O)c1c2c(c(C)[n+]([O-])c1C)C(=O)C=C(NCc1ccc(Cl)cc1)C2=O`, the growth is -30.9% (active) in the assay on SK-MEL-2 melanoma; -84.9% (active) in the assay with SN12C renal; -9.07% (active) in the assay with UO-31 renal; 21.7% with TK-10 renal; -19.1% (active) in the assay on ACHN renal; -3.15% (active) with CAKI-1 renal. Further, the growth with CCRF-CEM leukemia is -6.94% (active); with MOLT-4 leukemia, -32.2% (active); in the assay with SR leukemia, 3.91% (active); in the assay on RPMI-8226 leukemia, -16.2% (active); with OVCAR-8 ovarian it was 2.34% (active); in the assay on OVCAR-5 ovarian, -69% (active). Besides, the growth in the assay with IGROV1 ovarian is -50.9% (active); in the assay on OVCAR-3 ovarian it was -28.6% (active); in the assay with HS 578T breast, -19% (active); with NCI/ADR-RES ovarian, -15.1% (active).
